# Measurements taken from PubChem BioAssay AID449762 (Southern Research Specialized Biocontainment Screening …, 2010).
# Among all 330,000 compounds or so, about 1,900 (0.58%) were called active. Another 4% or so got no clear call; they are omitted. Rule as the data show it: inconclusive = inhibition above about 70% without an active follow-up result; inactive = below that. Not all results are given here. Measured potencies and affinities stand elsewhere.
# Experiment: M. tuberculosis growth inhibition, HTS (AID 449762);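 also: bacterial growth assessed after seven days of incubation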
# Conditions: M. tuberculosis H37Rv growth inhibition, 7H9 media; at 25 µM; stronger effect = higher value
row,SMILES,inhibition
1,N=C1C(c2nc3ccccc3s2)=C(O)CN1NC(=O)c1c[nH]c2ccccc12,-0.06% (inactive)
2,N=C1C(c2nc3ccccc3[nH]2)=C(O)CN1NC(=O)COc1cccc(F)c1,-2.89% (inactive)
3,CCN(CC)S(=O)(=O)c1ccc2c(c1)N(CC(=O)N1CCCC1)C(=O)CO2,-1.21% (inactive)
4,Cc1cccc(-c2noc(-c3cc4ccccc4oc3=O)n2)c1,-1.72% (inactive)
5,O=c1oc2ccccc2cc1-c1nc(-c2ccccc2)no1,23.8% (inactive)
6,COC(=O)c1cn(-c2ccccc2)nc1-c1ccc(OC)c(OC)c1,3.81% (inactive)
7,CC(C)Oc1ccc(C(=O)Nc2ccc(N3CCN(C(=O)c4ccco4)CC3)cc2)cc1,0.01% (inactive)
8,O=C(Nc1ccc(OCc2ccccc2)cc1)c1cccs1,-4.87% (inactive)
9,Cc1cccc(Nc2nc(N)c([N+](=O)[O-])c(N3CCCC(C)C3)n2)c1 (stereo unspecified),10.2% (inactive)
10,Cc1ccc(Nc2nc(N)c([N+](=O)[O-])c(N3CCC(C)CC3)n2)cc1C,-4.24% (inactive)
11,CC(NC(=O)c1cccnc1)C(c1cccs1)N1CCN(c2ccccc2F)CC1 (stereo unspecified),-3.95% (inactive)
12,O=Cc1ccc(Oc2ccc(F)cc2)nc1,0.87% (inactive)
13,CC(C)(C)c1ccc(Oc2ccc(N)cn2)cc1,14.1% (inactive)
14,O=C(NCc1ccccc1Cl)c1cnc2n(c1=O)CCS2,-6.04% (inactive)
15,Cn1cccc1/C=C1/C(=O)NC(=O)N(Cc2ccc(F)cc2)C1=O,11.8% (inactive)
16,Cn1cccc1/C=C1\C(=O)NC(=O)N(Cc2ccccc2)C1=O,3.31% (inactive)
17,N=C1C(c2nc3ccccc3s2)=C(O)CN1C1CCCCC1,8.1% (inactive)
18,COC(=O)c1cc(NC(=O)CN(C)C2CCS(=O)(=O)C2)cc(C(=O)OC)c1 (stereo unspecified),-0.88% (inactive)
19,C/C(=N\Nc1nc(C)cc(-c2ccccc2)n1)c1ccccc1,9.83% (inactive)
20,COc1cc(N/N=C(\C)c2ccc(O)c(C)c2)nc(-c2ccccc2)n1,40.1% (inactive)
21,CC(=O)CC(=O)NC(=NC1CCCCC1)Nc1nc(C)cc(C)n1,43.2% (inactive)

row,SMILES,inhibition
1,CN(C)P(=NC(=S)c1cccn1C)(N(C)C)N(C)C,0.74% (inactive)
2,Cc1ccc(-n2cccc2C(=O)NS(=O)(=O)c2ccc(C)cc2)cc1,-6.77% (inactive)
3,C#CC(=O)CCC1CCCN1C(=O)OC(C)(C)C (stereo unspecified),5.07% (inactive)
4,Cc1ccc(S(=O)(=O)N2CCOCC2)cc1NC(=O)COC(=O)C1(C)CC1(Cl)Cl (stereo unspecified),11.2% (inactive)
5,Cc1ccn2c(=O)cc(C)nc2c1,-4.1% (inactive)
6,Cc1cc(=O)n2ccsc2n1,0.36% (inactive)
7,CCOC(=O)c1cnn(CCOC(=O)c2ccc(F)cc2)c1NC(=O)c1ccc(F)cc1,0.06% (inactive)
8,CC(=O)OCn1ncc(N2CCOCC2)c(Br)c1=O,-0.34% (inactive)
9,COc1cc(OC)cc(C(=O)NC2CCCN(Cc3ccc(Cl)cc3)C2)c1 (stereo unspecified),7.21% (inactive)
10,Cc1nnc(SCC(=O)NC(=O)NC(C)(C)C)n1N,4.56% (inactive)
11,CCc1nc(N2CCN(C(=O)c3ccccc3)CC2)c(C#N)c2c1COC(C)(C)C2,15.8% (inactive)
12,CC1(C)Cc2c(C#N)c(N3CCOCC3)nc(Cc3ccccc3)c2CO1,1.75% (inactive)
13,COc1ccc(Cn2c(=O)[nH]c3cc(C(=O)NCCCN4CCCCC4)ccc3c2=O)cc1,-8.19% (inactive)
14,CCC1Nc2ncnc(N3CCN(c4ccccn4)CC3)c2N(Cc2ccc(Cl)cc2)C1=O (stereo unspecified),8.22% (inactive)
15,Cc1ccccc1N1CCN(CCCN2C(=O)CC(=C(c3ccccc3)c3ccccc3)C2=O)CC1,7.38% (inactive)
16,O=C1CC(=C(c2ccccc2)c2ccccc2)C(=O)N1CCCN1CCN(c2cccc(Cl)c2)CC1,59.9% (inactive)
17,O=Cc1ccccc1OCc1ccc2c(c1)OCO2,12.1% (inactive)
18,CCOc1ccccc1NC(=O)Nc1ccc2c(c1)OCO2,0.34% (inactive)
19,COc1ccc(-c2nnc(SC3CCOC3=O)n2C2CCCCC2)cc1OC (stereo unspecified),-0.52% (inactive)
20,Cn1c2ccccc2c(=O)c2ccc(F)cc21,38.4% (inactive)
21,Cc1ccccc1N1CC(=O)N(c2ccccc2C)CC1=O,-15.8% (inactive)

row,SMILES,inhibition
1,COc1ccc(C2/C=C\CN(C(=O)C3CCCC3)[C@H](Cc3ccccc3)C(=O)N2Cc2ccc(F)cc2)cc1 (stereo partly specified),5.26% (inactive)
2,COc1ccc(CNC(=O)C2(C)Cc3ccccc3C(=O)O2)cc1 (stereo unspecified),-2.25% (inactive)
3,Nc1ccc2nc(-c3ccccc3)[nH]c2c1,-2.77% (inactive)
4,Nc1ccc2nc(-c3ccccc3)c(-c3ccccc3)nc2c1,5.14% (inactive)
5,O=C(NCc1ccc(F)cc1)C1CCCN(C(=O)NCc2ccccc2)C1 (stereo unspecified),0.48% (inactive)
6,CCc1ccc2c(c1)C1(NN=C(c3ccc(C)cc3)S1)C(=O)N2 (stereo unspecified),5.72% (inactive)
7,Cc1ccc(C2(CC(=O)O)CCOC(C)(C)C2)cc1 (stereo unspecified),5.71% (inactive)
8,Cc1cc(C)c(OCC(=O)Nc2ccccc2N2CCOCC2)c(C)c1,-8.49% (inactive)
9,Cn1c(SCc2ccccc2)nc2ccsc2c1=O,33.7% (inactive)
10,Cc1ccc(CSc2nc3ccccc3c(=O)n2C)cc1,6.4% (inactive)
11,O=C(Nc1cccnc1Cl)c1cc([N+](=O)[O-])ccc1Cl,8.38% (inactive)
12,OCCN(Cc1ccccc1)Cc1cccc(C(F)(F)F)c1,20.1% (inactive)
13,COc1ccccc1/C=C/C(=O)OCC(=O)N1CCc2ccccc21,4.74% (inactive)
14,O=C(c1cccs1)N1CCC(c2nc3c(nnn3Cc3cccc(Cl)c3)c(=O)[nH]2)CC1,6.04% (inactive)
15,O=c1[nH]c(C2CCN(S(=O)(=O)c3ccccc3)CC2)nc2c1nnn2Cc1cccc(Cl)c1,4.46% (inactive)
16,O=C1CSC(c2ccccc2)N1CC12CC3CC(CC(O)(C3)C1)C2 (stereo unspecified),-2.58% (inactive)
17,CCOc1ccc(NC(=O)CN(C)C(=O)c2cc3c(s2)CCC(C)C3)cc1OCC (stereo unspecified),1.11% (inactive)
18,COc1ccc(-c2nc(NC(=O)Cn3cnnn3)sc2C)cc1,-7.31% (inactive)
19,COc1ccc(-c2nc(NC(=O)CSCCO)sc2C)cc1,2.7% (inactive)
